Test results reported in ChEMBL document CHEMBL3988442, “University of Dundee, Small-Polar-MMV Screening Library” (2021).
Hit rate of the full screen: of about 85,000 compounds, about 440 (0.52%) showed an effect of 50% or more. What follows is part of a selection rich in strong results, with near analogues and random picks from the rest.

Assay: In vitro enzyme assay to detect hydrolysis of chlorophenol red-beta-D-[…] directly proportional to the number of Toxoplasma stably expressing beta-galactosidase
Format: functional, organism-based, Toxoplasma gondii
Design: scale not given: in the data most compounds retested in dose-response had high values

| SMILES | Percent Effect (50 µM) | Percent Effect (10 µM) |
| --- | --- | --- |
| CN1CCN(c2ncnc3ccsc23)CC1 | -1.262% |  |
| NCCc1cc(C(F)(F)F)ccn1 | 99.23% |  |
| CC(C)(C)OC(=O)NC1CC2(CNC2)C1 | -10.31% |  |
| CN(CC(N)=O)C1Cc2ccccc2C1 | -5.488% |  |
| CC1CN(C)CCC1=O (stereo not given) | 95.15% |  |
| NC1CCN(CC(F)F)C1 (stereo not given) | -7.731% |  |
| Cn1c(CCN2CCN(c3ccc(O)cc3)CC2)nc2ccccc21 |  | 79.1% |
| NCCc1ccc(F)cn1 | 2.533% |  |
| COC[C@@H]1CCC[C@]12CN(Cc1cccc(C)n1)CCO2.O=C(O)C(F)(F)F.O=C(O)C(F)(F)F |  | -5.738% |
| Cl.O=C1N(Cc2ccc(Cl)cc2)CCC12CCCNC2 (stereo not given) |  | -3.809% |
| NCCc1ccc(C(F)(F)F)cn1 | -0.7951% |  |
| NCCCN1CCN(c2ccccc2)CC1 | 0.9017% |  |
| Fc1cnc(N2CCC3(CC2)CN(Cc2cccs2)CCO3)nc1.O=C(O)C(F)(F)F.O=C(O)C(F)(F)F |  | 21.36% |
| CN[C@@H]1CCO[C@H]1c1cccnc1 | -18.11% |  |
| COc1cccc(N2CCNCC2C)c1 (stereo not given) | 93.04% |  |
| NCCc1ccsc1 | 4.76% |  |
| C[C@@H]1CN(Cc2ccsc2)C[C@]12CCN(Cc1cccnc1)C2=O.O=C(O)C(F)(F)F.O=C(O)C(F)(F)F |  | -1.478% |
| COc1ccc(C)cc1CC(=O)N1CCN(CC(C)O)CC1 (stereo not given) |  | -5.451% |
| COc1ccc(Cl)c(N2CCNCC2)c1 | 12.14% |  |
| COCCN1CCC2(COCc3cnc(N4CCOCC4)nc32)C1.O=C(O)C(F)(F)F (stereo not given) |  | -0.4992% |
| CCCN1CCN(Cc2nccn2C)CC1 | 5.907% |  |
| CN1CCN2C(=O)N(C3CCCCC3)C[C@H]2C1 |  | -2.107% |
| CCc1nsc(N2CCNCC2)n1 | 12.31% |  |
| c1cc2sccc2c(N2CCNCC2)n1 | 13.67% |  |

| SMILES | Percent Effect (50 µM) | Percent Effect (10 µM) |
| --- | --- | --- |
| CCC(C)Cn1nc(COC)oc1=O (stereo not given) | 3.972% |  |
| O=C1CC(c2cccnc2)=NCCN1 | 42.08% |  |
| O=C(O)C(F)(F)F.O=C(O)[C@]12CCCN(C3CCOC3)C[C@H]1CN(c1ncccn1)C2 (stereo not given in full) |  | 3.821% |
| Cc1cc(C(=O)N2C[C@@H]3CCCN[C@@H]3C2)cc(C)n1 | -13.26% |  |
| N#Cc1ccccn1 | -5.392% |  |
| Cc1nc(CO[C@H]2CN(Cc3ccccn3)[C@@H]3CCCO[C@H]23)cs1.O=C(O)C(F)(F)F.O=C(O)C(F)(F)F |  | 12.48% |
| O=C1NC[C@H]2NCCC[C@@H]12 | -10.77% |  |
| CN1CCN(c2cccc(C#N)n2)CC1 | 4.938% |  |
| O=C1C[C@H]2CC[C@@H](CN1)N2C1CSCCSC1 |  | -1.323% |
| NC1CCCCNC1=O (stereo not given) | 97.52% |  |
| Cc1ncc(C(=O)N2C[C@@H]3CCCN[C@@H]3C2)cn1 | -7.245% |  |
| OCC1CCC2(CCCC2)CN1 (stereo not given) | 23.34% |  |
| CNC(CCO)Cc1ccccc1 (stereo not given) | -16.85% |  |
| CN1CCCN(C(=O)COc2ccccc2)CC1 | -9.111% |  |
| CO[C@@H]1CCN(Cc2ccccn2)[C@@H]2CN(Cc3ccco3)C[C@@H]21.O=C(O)C(F)(F)F.O=C(O)C(F)(F)F.O=C(O)C(F)(F)F |  | 93.58% |
| CN(C)c1ncc2c(n1)C1(CCN(CC3CC3)C1)COC2.O=C(O)C(F)(F)F (stereo not given) |  | -3.49% |
| COC[C@H]1CCC[C@]12CN(Cc1cccc(C)n1)CCO2 |  | 72.48% |
| C[S+](C)[c-]1c(=O)[nH]c(=O)n(CCc2ccc(F)cc2)c1=O |  | 11.54% |
| NCCC1COc2ccccc2O1 (stereo not given) | 1.961% |  |
| Cc1cc(C2CCCN2)on1 (stereo not given) | -7.97% |  |
| CCOC[C@@H]1CCC[C@@]12CN(Cc1cccnc1)CCO2 |  | -14.2% |
| COc1cccc(C(C)N2CCNCC2)c1 (stereo not given) | -0.2947% |  |
| Cn1cc(CCN)nn1 | 26.5% |  |
| NCCC1CSc2ccccc2O1 (stereo not given) | 65.01% |  |

| SMILES | Percent Effect (50 µM) | Percent Effect (10 µM) |
| --- | --- | --- |
| NC1CCN(CC(F)F)CC1 | 56.61% |  |
| CC(C)CC(=O)NC1CC2(CCN(CCF)CC2)Oc2ccccc21.O=C(O)C(F)(F)F (stereo not given) |  | -26.74% |
| CN1CCCN(C(=O)COc2ccc(C#N)cc2)CC1 | 10.92% |  |
| Cc1ccc(C(=O)N2C[C@@H]3OCCN(C)[C@@H]3C2)cn1.O=C(O)C(F)(F)F |  | 3.64% |
| CC(C)N1CCN(Cc2nnnn2C2CC2)CC1 | -4.596% |  |
| O=C(N[C@H]1COC[C@@H]1N1CCCC1)c1c[nH]nc1C1CCCCC1 |  | 7.68% |
| Cc1cc(C(=O)N2CC[C@H]3CC[C@@H](C2)N3)nc(C)n1 | 2.124% |  |
| C1CC(NC2COC2)CCO1 | 12.23% |  |
| Fc1cnc(N2CCCC3(CCN(Cc4cccs4)C3)C2)nc1.O=C(O)C(F)(F)F.O=C(O)C(F)(F)F (stereo not given) |  | -7.824% |
| CCCn1nnnc1CN1CCN(CC)CC1 | -8.148% |  |
| CN1CCCN(C(=O)COc2ccc(Br)cc2)CC1 | 68.33% |  |
| O=C(C[C@@H]1COC[C@H]2CN(Cc3cccnc3)C[C@@H]12)N1CCCC1.O=C(O)C(F)(F)F.O=C(O)C(F)(F)F |  | -13.82% |
| COCCN1CCN(c2ccc(OC)cc2)CC1 | -4.401% |  |
| CC(C)N1CCN(Cc2ccc(N)nc2)CC1 | -5.951% |  |
| Cc1ncc(C(=O)N2C[C@@H]3CCCN[C@@H]3C2)c(C)n1 | 63.53% |  |
| CCC(O)CN1CCN(C(=O)Cc2cc(C)ccc2OC)CC1 (stereo not given) |  | 16.53% |
| CC1CNCCN1c1cccc2cnccc12 (stereo not given) | 3.081% |  |
| CO[C@H]1CCN(Cc2ccccn2)[C@@H]2CN(Cc3ccco3)C[C@H]12.O=C(O)C(F)(F)F.O=C(O)C(F)(F)F.O=C(O)C(F)(F)F |  | -1.554% |
| CC1CN(C)CCN1Cc1nc(N)nc(N(C)C)n1 (stereo not given) | 17% |  |
| CC(=O)N1CCC2(CC1)c1ncc(-c3cccnc3)n1CCN2C |  | -29.38% |
| CCN1CCN(Cc2nnnn2C2CC2)CC1 | 99.81% |  |
| COCCN1C(=O)CC[C@@H]2[C@@H]1CCN2Cc1c(C)noc1C.O=C(O)C(F)(F)F |  | 17.34% |
| CNC1CCNC1=O (stereo not given) | 22.45% |  |
| Cc1noc(C)c1CC(=O)N1CCN(C(C)(C)C)CC1 | 6.08% |  |

| SMILES | Percent Effect (50 µM) | Percent Effect (10 µM) |
| --- | --- | --- |
| COc1ccc(CCN)c(Cl)c1 | 6.537% |  |
| Cc1nc(C)c(CN2CC3(CCNCC3)OC2=O)s1 | -5.089% |  |
| O=C(C[C@H]1[C@H]2CN(Cc3ccncc3)C[C@@H]12)N1CCCC1.O=C(O)C(F)(F)F.O=C(O)C(F)(F)F |  | -5.891% |
| CC(=O)N1N=C(c2cccnc2)CC1c1ccco1 (stereo not given) | 88.79% |  |
| CO[C@H]1CCN(c2ncc(F)cn2)[C@@H]2CN(Cc3ccco3)C[C@H]12.O=C(O)C(F)(F)F.O=C(O)C(F)(F)F |  | 10.96% |
| CCc1cnc(N2CCNCC2)s1 | 54.04% |  |
| NCCc1ccc(Cl)s1 | 19.11% |  |
| COc1ccc(CN2CC[C@@]3(O)CCCC[C@H]3C2)cn1 | -5.926% |  |
| Cc1ccc([C@@H](O)CN)cc1 | -14.41% |  |
| CC(c1nc(C(C)(C)C)no1)N1CCN(C)CC1 (stereo not given) | 8.823% |  |
| CC[C@@H]1N(Cc2ccncc2)CCC[C@]12CCC(=O)N2C.O=C(O)C(F)(F)F.O=C(O)C(F)(F)F |  | -4.695% |
| O=C(C[C@@H]1COC[C@H]2CN(Cc3ccncc3)C[C@@H]12)N1CCCC1 |  | 95.78% |
| c1nc(N2CCOCC2)nc2c1COCC21CCN(CC2CC2)C1 (stereo not given) |  | 63.85% |
| COCCNC(=O)[C@H]1C[C@@H]2CCN(Cc3ccncc3)C[C@H]2O1.O=C(O)C(F)(F)F.O=C(O)C(F)(F)F |  | 3.499% |
| Clc1cnccc1CN1CCC2(CCOC2)C1 (stereo not given) | 3.263% |  |
| COc1ccc(C)cc1CC(=O)N1CCN(C)CC1 | 93.86% |  |
| Cc1cnc(N2CCNCC2)s1 | 5.738% |  |
| Cc1nc(C(=O)N[C@H]2COC[C@@H]2N2CCCCC2)cs1 |  | 24.19% |
| O=C(N[C@H]1COC[C@@H]1N1CCCCC1)c1cnc[nH]1 | 53.1% |  |
| c1nc(N2CCNCC2)c2sccc2n1 | 52.15% |  |
| Cc1cc(CNC(C)Cn2cccn2)on1 (stereo not given) | 9.614% |  |
| NCC1CCN(CC(F)F)CC1 | 1.969% |  |
| N[C@H]1[C@@H]2CC[C@H]1CN(CCn1cc(Cl)cn1)C2 | 17.19% |  |
